Source: PubChem BioAssay AID1063 (University of Pittsburgh Molecular Library Screening Center, 2008)
Among all 200,000 compounds or so, about 18,000 (9%) were called active. No stated cut-off is given here; in the data, active means inhibition above about 50%; inactive means the rest. For the sample, actives were picked, then their nearest neighbours and some compounds at random.

Experiment: antileishmanial activity against promastigotes – primary screen (AID 1063);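 further: promastigotes grown with compound for 44 hours at 28 °C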
Conditions: Leishmania major promastigotes, resazurin fluorescence viability; at 10 µM; hits give high values

Q: Which inhibition does the source give for `N/C(=N\OC(=O)CCC1CCCCC1)c1ccccn1` here?
A: -4.7% (inactive)

Q: With `Cn1cc(Cl)c(C(=O)NNC(=S)Nc2cccc(Cl)c2)n1` as the compound, how does the inhibition read?
A: -7.35% (inactive)

Q: With `CSc1ccc(/C=N\NC(=O)CC(=O)NC(C)C)cc1` as the compound, how does the inhibition read?
A: 3.48% (inactive)

Q: For `Cc1ccc(C(=O)OCc2nc(N)nc(Nc3ccccc3C)n2)cc1`, which inhibition is on record?
A: 53.7% (active)

Q: Which inhibition does the source give for `O=C(CCC(=O)NNc1nc2ccccc2c2nc(-c3ccccc3)nn12)NCCCN1CCCC1=O` here?
A: 1.2% (inactive)

Q: With `Oc1c(C(c2ccccn2)N2CCOCC2)ccc2cccnc12` (stereo not given) as the compound, how does the inhibition read?
A: 5.34% (inactive)

Q: Which inhibition does the source give for `Clc1ccc(-c2nc3ccccn3c2CN2CCSCC2)cc1` here?
A: 77.4% (active)

Q: For `CCn1c(SCC(=O)NCc2ccco2)nnc1-c1ccc(N)cc1`, which inhibition is on record?
A: -3.78% (inactive)

Q: For `Cc1c(C(=O)CN2CCOCC2)[nH]c2ccccc12`, which inhibition is on record?
A: -3.24% (inactive)

Q: Which inhibition does the source give for `CS(=O)(=O)N1CCc2cc(C(=O)Nc3ccccc3)ccc21` here?
A: -3.72% (inactive)

Q: Which inhibition does the source give for `CCOC(=O)c1ccccc1NC(=O)CSc1nc2ccccc2c(=O)[nH]1` here?
A: 6.6% (inactive)

Q: For `CCC(=O)N1c2ccccc2NC2=C(C(=O)CCC2)C1c1ccco1` (stereo not given), which inhibition is on record?
A: 3.39% (inactive)

Q: With `Cc1cc(C(=O)CCl)c(C)n1CC1COc2ccccc2O1` (stereo not given) as the compound, how does the inhibition read?
A: 101% (active)

Q: For `O=C(COC(=O)c1ccncc1)c1ccccc1`, which inhibition is on record?
A: -4.89% (inactive)

Q: With `COc1ccc(C2c3[nH]c4ccccc4c3CCN2CCCn2cccn2)cc1C` (stereo not given) as the compound, how does the inhibition read?
A: 16.8% (inactive)

Q: For `O=[N+]([O-])c1ccccc1NCc1ccccc1Cl`, which inhibition is on record?
A: 12.2% (inactive)

Q: With `CC(=O)Nc1ccc(S(=O)(=O)Nc2nc(-c3ccc(C(C)(C)C)cc3)cs2)cc1` as the compound, how does the inhibition read?
A: 6.97% (inactive)

Q: For `Cc1ccc(S(=O)(=O)N(C)C)cc1NC(=O)c1ccccc1Br`, which inhibition is on record?
A: -1.67% (inactive)

Q: Which inhibition does the source give for `COC(=O)c1ccc(CN2CCN(CCCc3ccccc3)C(CCO)C2)cc1` (stereo not given) here?
A: 83.9% (active)

Q: Which inhibition does the source give for `Cc1cc(OC(=O)c2ccccc2Cl)ccc1N1C(=O)CCC1=O` here?
A: -6.74% (inactive)

Q: For `CCOC(=O)N1CCN(C(=O)CSc2ccc(Cl)cc2)CC1`, which inhibition is on record?
A: -6.22% (inactive)

Q: Which inhibition does the source give for `CN(C)c1nc(-c2cccnc2)nc(-c2ccc(Cl)cc2)c1C#N` here?
A: 8.3% (inactive)

Q: With `Cc1nc2c(-c3ccc(F)cc3)c(C)nn2c(C)c1CCC(=O)NCc1ccco1` as the compound, how does the inhibition read?
A: -2.49% (inactive)

Q: With `O=C(CSc1nnc(-c2ccncc2)o1)NCc1ccc(Cl)cc1` as the compound, how does the inhibition read?
A: -6.74% (inactive)

Q: For `CCC(C)NC(=O)CCCc1ccccc1` (stereo not given), which inhibition is on record?
A: 13.2% (inactive)

Q: For `O=C(Nc1ccc(C(=O)O)cc1)/C(=C/c1ccc([N+](=O)[O-])cc1)NC(=O)c1ccccc1`, which inhibition is on record?
A: -2.56% (inactive)

Q: For `Cc1cccc(CSc2nc3c(c(=O)n2C)SCC3)c1`, which inhibition is on record?
A: 7.35% (inactive)

Q: With `CCN1/C(=C\c2ccc3ccccc3[n+]2CC)Sc2cc(C)ccc21` as the compound, how does the inhibition read?
A: 101% (active)

Q: With `CCOC(=O)CN/C=C(\C#N)c1ccc(F)cc1` as the compound, how does the inhibition read?
A: -7.97% (inactive)

Q: For `COc1cc(NC(=O)c2cccnc2SC)cc(OC)c1`, which inhibition is on record?
A: 1.73% (inactive)

Q: With `O=C(/C=C/c1ccc(Cl)cc1)Nc1ccc(S(=O)(=O)Nc2ncccn2)cc1` as the compound, how does the inhibition read?
A: 63.3% (active)

Q: For `CC(=O)N1CCN(c2cccc(C)c2C)CC1`, which inhibition is on record?
A: -2.3% (inactive)

Q: Which inhibition does the source give for `C=CCN(CC=C)C(=O)COC(=O)c1n[nH]c2ccccc12` here?
A: 1.59% (inactive)

Q: With `COc1cc2[nH]c(=O)n(CCC(=O)NC3CCN(Cc4ccccc4)CC3)c(=O)c2cc1OC` as the compound, how does the inhibition read?
A: -1.95% (inactive)

Q: For `O=C(NNc1ncnc2c1cnn2-c1ccccc1)c1ccco1`, which inhibition is on record?
A: -5.13% (inactive)

Q: With `CCN(CC)C(=O)CS(=O)CC(=O)Nc1cc(OCCOC)c(Cl)cc1Cl` (stereo not given) as the compound, how does the inhibition read?
A: 1.34% (inactive)

Q: Which inhibition does the source give for `Cc1cc(-c2n[nH]c(=S)n2/N=C/C(Br)=C/c2ccccc2)n[nH]1` here?
A: 88.5% (active)

Q: Which inhibition does the source give for `Cc1sc2ncnc(Sc3nc4ccccc4s3)c2c1C` here?
A: 7.91% (inactive)

Q: For `C/C(=N\NC(=O)OC(C)(C)C)c1ccc[nH]1`, which inhibition is on record?
A: -3.24% (inactive)

Q: Which inhibition does the source give for `OCCC#Cc1ccc(CN2CCN(Cc3ccsc3)C(CCO)C2)cc1` (stereo not given) here?
A: -0.59% (inactive)

Q: Which inhibition does the source give for `C[n+]1ccccc1C1CCCC/C1=N\Nc1ccc([N+](=O)[O-])cc1[N+](=O)[O-]` (stereo not given) here?
A: -1.09% (inactive)

Q: For `COc1ccc(Cl)cc1N(CC(=O)N1CCCCC1)S(C)(=O)=O`, which inhibition is on record?
A: -4.47% (inactive)

Q: With `O=c1cnnc(Nc2ccccc2F)[nH]1` as the compound, how does the inhibition read?
A: -2.35% (inactive)

Q: For `O=C(Nc1cccc(C(F)(F)F)c1)c1cnccn1`, which inhibition is on record?
A: 7.19% (inactive)

Q: With `COc1cc(NS(=O)(=O)c2ccccc2)ccc1-n1nc(C)cc1C` as the compound, how does the inhibition read?
A: -5.46% (inactive)

Q: For `CCC(C)NC(=O)c1ccc(N2CCC3(CC2)OCCO3)c([N+](=O)[O-])c1` (stereo not given), which inhibition is on record?
A: -0.6% (inactive)

Q: With `Cc1cc(C)c(C(N)=O)c(Cl)n1` as the compound, how does the inhibition read?
A: -12.9% (inactive)

Q: For `O=C(Nc1cn(-c2ccccc2)nc1-c1ccccc1)c1ccccc1`, which inhibition is on record?
A: 82.8% (active)

Q: With `Cc1ccc(NC(=O)CN2CCC3(O)CCCCC3C2c2ccc3c(c2)OCO3)c(C)c1` (stereo not given) as the compound, how does the inhibition read?
A: 89.1% (active)

Q: Which inhibition does the source give for `NC(=O)COC(=O)c1cc(S(=O)(=O)N2CCN(c3ccccc3)CC2)ccc1Cl` here?
A: -1.75% (inactive)

Q: For `O=C(Nc1ccc2c(c1)OCCO2)C(c1ccc(F)cc1)N1CCCCC1` (stereo not given), which inhibition is on record?
A: 58.5% (active)

Q: With `COCCn1c(C)cc(C(=O)COC(=O)/C=C/c2cccc(OC)c2)c1C` as the compound, how does the inhibition read?
A: 0.63% (inactive)

Q: For `O=C(Cc1cc(=O)[nH][nH]1)N/N=C/c1ccccc1[N+](=O)[O-]`, which inhibition is on record?
A: -6.04% (inactive)

Q: Which inhibition does the source give for `Cc1cccc(N2CCN(C(=O)c3cnn4c(C(F)F)cc(-c5ccccc5)nc34)CC2)c1C` here?
A: 90.6% (active)

Q: For `Brc1cc(/C=N/n2cnnc2)oc1Br`, which inhibition is on record?
A: -0.54% (inactive)

Q: For `O=C(Cn1c(-c2ccccn2)nc2ccccc21)NCCN1CCOCC1`, which inhibition is on record?
A: -2.96% (inactive)

Q: Which inhibition does the source give for `CCOc1ccc(NC(=O)CC2C(=O)N(c3ccccc3)C(=O)N2CCOC)cc1` (stereo not given) here?
A: -1.57% (inactive)

Q: For `CCOc1ccc(C(C)C)cc1S(=O)(=O)n1nc(C)cc1C`, which inhibition is on record?
A: 0.47% (inactive)

Q: For `COc1ccc(N2CCN(c3ccc([N+](=O)[O-])nc3)CC2)cc1`, which inhibition is on record?
A: -3.36% (inactive)

Q: With `CCOc1ccc(NC(=O)CN(C)CC(=O)Nc2cccc(Cl)c2C)cc1OCC` as the compound, how does the inhibition read?
A: 84.2% (active)
